# Data: ChEMBL document CHEMBL4513216, “Probing the Open Global Health Chemical Diversity Library for Multistage-Active Starting Points for Next-Generation Antimalarials” (ACS Infect Dis, 2020)
# The whole screen tested about 68,000 compounds, of which about 2,700 (4%) showed an effect of 50% or more. Many of the other results were omitted from the sample, so strong results are more common in it than they were.
# Test system: Plasmodium berghei
# Assay: Screen against P. berghei liver stage (PbLuc), transformed with Luciferase, at 2uM
# Format: functional, HepG2
# Details: tested at 2 uM
row,Compound,INHIBITION
1,CCc1ncncc1C(=O)NCCNS(=O)(=O)c1ccccc1,48.68%
2,COc1cccc(CNCc2c(C)nn(C)c2N(C)C)c1,-32.89%
3,CS(=O)(=O)NC1CCCN(Cc2ccc(OCc3ccccn3)cc2)C1 (stereo unspecified),10.63%
4,Cc1cccc(NCC(=O)Nc2cc(F)ccc2F)c1C(N)=O,38.91%
5,CN(C)c1cc(C2CCCN(S(=O)(=O)C3CCCC3)C2)ccn1 (stereo unspecified),29.89%
6,CCS(=O)(=O)N1CCC(c2cc3n(n2)[C@@H](C(F)(F)F)C[C@@H](C)N3)CC1,-22.38%
7,CN(C)C(=O)NC1COC2(CCN(Cc3ccc(Cl)c(F)c3)CC2)C1 (stereo unspecified),-8.04%
8,CCCc1nc(C)cc(N2CCC3(CCC(=O)N(CCCO)C3)CC2)n1,-25.22%
9,COc1ccc(OC)c(C(C)NC(=O)Nc2nnc(C)s2)c1 (stereo unspecified),-10.7%
10,CN1CCC(O)(CNC(=O)c2cc(COc3cccc(F)c3)[nH]n2)CC1,-13.79%
11,N#Cc1cccc(S(=O)(=O)N2CCCCC2C(N)=O)c1 (stereo unspecified),70.24%
12,Cc1ccc(C(=O)N2CCN(Cc3ccccc3)CC2)n1C,52.17%
13,Cc1nc(N(C)C)nc(N(C)Cc2cnccn2)c1C,20.29%
14,CO[C@@H]1CCN(S(=O)(=O)c2cccs2)[C@H]1Cc1cccnc1,30.39%
15,COc1cccc(CC(=O)N2CCCC2c2nc(C)c(C)c(O)n2)c1 (stereo unspecified),55.74%
16,COC1CCN(C(=O)CC2CCCC2)CC(=O)N(C)c2ccccc21 (stereo unspecified),8.41%
17,CCCS(=O)(=O)N1CCC2(CC1)CC(=O)N(Cc1cc(F)cc(F)c1)C2,8.76%
18,O=C(Cc1ccc2c(c1)OCCO2)N1CCCC(n2cncn2)C1 (stereo unspecified),-7.15%
19,Cc1cc(C)c(OCC(=O)NS(=O)(=O)c2cccnc2)c(C)c1,-76.17%
20,Cc1cccc(C)c1OC1CN(C(=O)C2CCCN(C(=O)N(C)C)C2)C1 (stereo unspecified),10.04%
21,Cc1cc(NC(=O)c2ccc(F)cc2Cl)n(C)n1,56.53%
22,CCc1noc(CNC2CCCN(Cc3noc(C4CC4)n3)C2)n1 (stereo unspecified),30.29%
23,Cc1ccc(C(=O)N2Cc3c(CN4CCCCC4)nn(C)c3C2)cc1C,-15.95%
24,COCC(C)(C#N)NC(=O)c1cn(-c2cccc(Cl)c2F)nn1 (stereo unspecified),-10.98%
25,CC(=O)NC1CCCN(C(=O)NCc2cc[nH]n2)C1 (stereo unspecified),45.83%
26,c1cncc(COCC2CN(Cc3ccco3)Cc3ccnn3C2)c1 (stereo unspecified),1.22%

row,Compound,INHIBITION
1,OCCOc1cc(F)ccc1NCc1cccc(F)c1F,-19.62%
2,CC(C)c1ncc2c(n1)CN(Cc1nc(Cc3ccccc3)no1)CC2,6.12%
3,CC(C)NC(=O)N1CCCCCC1C1CCN(c2ncccn2)CC1 (stereo unspecified),36.28%
4,Cc1cnn(CC2CCCN2C(=O)Cc2n[nH]c3ccccc23)c1 (stereo unspecified),3.9%
5,COc1ccc(NCCC(=O)NCc2cccnc2N(C)C)cc1,35.54%
6,CN(CCc1cccs1)C(=O)Nc1ccc2c(c1)C(=O)N(C)CC2,5.28%
7,CSc1nc2ccsc2c(=O)n1CC(=O)N1CCCCC1C (stereo unspecified),-24.07%
8,CC1CCN(CCNC(=O)c2scnc2Cl)CC1,47.87%
9,CC(C)Oc1ccc(CSc2nnc(CN3CCCC3=O)o2)cc1,0.63%
10,CCc1nnc2ccc(N3CCN(S(=O)(=O)c4ccc(Cl)s4)CC3)nn12,52.31%
11,CCc1cc(NC2CCN(CC(N)=O)CC2)nc(N2CCCCC2)n1,-69.81%
12,Cc1ncoc1C(=O)N1C[C@H]2CCC[C@@]2(COCc2cccnc2)C1,30.77%
13,O=C(COCc1ccccc1)Nc1ccccn1,62.51%
14,O=C(C1CC1)N1CCC(O)(CN2CCN(c3ccccc3)CC2)C1 (stereo unspecified),0.64%
15,CN(C)CCNC(=O)c1cc(-c2cnc(N3CCCC3)nc2)cn1C,9.79%
16,N#Cc1cccc(C(=O)N2CCCC(O)(CO)CC2)c1 (stereo unspecified),16.82%
17,N[C@H]1CN(CCOc2ccc(F)cc2)C[C@@H]1C1CC1,55.85%
18,NCCNS(=O)(=O)Cc1ccc(Br)cc1,50.59%
19,COc1ccc(CN2CCC(c3cc(O)nc(C)n3)C2)c(F)c1 (stereo unspecified),-30.34%
20,COCCNS(=O)(=O)c1ccc(Cl)c(C(=O)N(C)Cc2sccc2C)c1,64.37%
21,O=C1N(CC2CCCC2)CCC12CCN(c1ncc(F)cn1)CC2,61.15%
22,CN(C)c1ccc(CNC(=O)NCCc2cccs2)cn1,9.17%
23,Fc1cccnc1Oc1cc(F)c(CN2CCCC2)c(Cl)c1,-42.73%
24,CC(C)N1CCOC[C@H]1c1nc(C(C)(C)C)c[nH]1,-0.14%
25,CS(=O)(=O)c1cc(Cl)cnc1C1CCN(C(=O)C2CCOCC2)CC1,-33.32%
26,Cc1cc(CN(C)C(=O)c2ccc(F)c(C(F)(F)F)c2)no1,46.52%

row,Compound,INHIBITION
1,N#CCSCC(=O)NCC1CCCCC1,-64.85%
2,Cc1ccc(CNC(=O)c2ccc(S(=O)(=O)N3C[C@H]4C[C@@H]3CN4)cc2)o1,44.86%
3,CCN(CC)C(=O)[C@@H]1C[C@@H](n2cc(-c3cccc(OC)c3)nn2)CN1,57.75%
4,CS(=O)(=O)CCS(=O)(=O)Cc1cc(Cl)c2c(c1)OCCCO2,72.05%
5,C[C@@H]1C(=O)NC[C@H]2CN(Cc3ccsc3)C[C@H]21,-66%
6,COCC1c2c(cnn2CC2CC2)CCN1Cc1ccc(OC)cc1 (stereo unspecified),-4.92%
7,O=C(CNC(=O)C1CCCC1)NCC(O)c1ccc2ccccc2c1 (stereo unspecified),9.78%
8,Cc1nc(C)n(CC(C)C(=O)N2CCC(NS(C)(=O)=O)CC2)n1 (stereo unspecified),5.85%
9,COC1CCN(C(=O)c2ccccc2NCc2cccnc2)CC1,54.77%
10,CCCNC(=O)c1cc2c(c3ccccc3n2C)n1C(=O)N(C)C,-15.3%
11,Cc1cc(C)c(Cn2cncn2)cc1CN1CC[C@H](CO)[C@@H](O)C1,-64.63%
12,CC(C)n1c(=O)c2sccc2n(CC(=O)Nc2ccccc2)c1=O,10.62%
13,CC(Cn1cccn1)NCc1nc(-c2cccc(Cl)c2)no1 (stereo unspecified),73.05%
14,CC(C)c1nnc2n1CCN(CC(=O)N1CCc3ccccc3C1)C2,54.92%
15,Cc1nn(C)c(C)c1CC(=O)N1CCC(N(C)c2cccnn2)CC1,-48.87%
16,FC(F)(F)c1ccc(-c2c[nH]c([C@@H]3COCCN3)n2)cc1,64.99%
17,Cc1nc(CN2CCCN(Cc3nc4c(F)cccc4[nH]3)CC2)no1,27.86%
18,O=C(NCCn1ccnc1)N1CCN(Cc2cccs2)CC1,-68.26%
19,CCC(C)[C@H](N)c1nnc(SCC(=O)Nc2ccc(Br)cc2)o1 (stereo partly specified),-7.19%
20,COC1CCN(S(=O)(=O)N2CCCC2c2ccco2)CC1 (stereo unspecified),36.28%
21,O=C(c1cc(=O)c(OCc2ccccc2F)co1)N1CCSCC1,36.6%
22,Cc1nccn1C1CCCN(C(=O)c2sccc2-n2cnnn2)C1 (stereo unspecified),-13.92%
23,CN(C)C(=O)CCS(=O)(=O)Cc1cc(Cl)c2c(c1)OCCO2,48.21%
24,CCNC(=O)NC1CN(Cc2ccncc2Cl)C[C@@H]1OC (stereo partly specified),-0.98%
25,O=C(NCC1CC1)C1CN(C(=O)Nc2ccccc2)CC12CCOCC2 (stereo unspecified),-48.3%
26,CC(C)(C)n1ncc2c1CCCC2NCc1ccc2c(c1)CCO2 (stereo unspecified),64.67%

row,Compound,INHIBITION
1,COCCc1noc(-c2ccc(=O)[nH]c2)n1,-18.6%
2,Cc1cccc(CC(=O)N2CCOCC2c2c(C)n[nH]c2C)c1 (stereo unspecified),37.57%
3,CNc1nc(C(=O)N2CCCn3nc(C(=O)N4CCCC4)cc3C2)cs1,-38.39%
4,COCCN1CCC(Cc2cnc(-c3ccccc3C(=O)O)cn2)CC1,20.44%
5,Cc1cnccc1CN1C[C@@H](O)[C@H](Oc2cccc(F)c2)C1,8.5%
6,CC1=Nc2c(c(O)nn2C2CCOCC2)C(c2cccnc2)S1 (stereo unspecified),18.76%
7,CNS(=O)(=O)c1cc(C(=O)N(C)Cc2sccc2C)c(C)o1,10.48%
8,Cc1ccccc1S(=O)(=O)NC(=O)C1(c2ccccc2)CCC1,28.54%
9,O=C(NCc1cccnc1N1CCCCC1)c1ccc2[nH]nnc2c1,54.47%
10,COCCc1noc(CN2CCCCC2Cn2cc(C)cn2)n1 (stereo unspecified),3.3%
11,C[C@@H]1CN(Cc2ccco2)CCN1C(=O)Cc1ccccc1F,50.68%
12,c1cc2nccc(CC3CCCN(Cc4c[nH]cn4)CC3)c2cn1 (stereo unspecified),-0.83%
13,COC(=O)c1cc(C(=O)N2CCCCCC2)n(-c2ccccc2)n1,63.95%
14,CC(C)c1ccc(OCC(=O)N(C)C)cc1,-32.48%
15,CN(C)C(=O)CN1C[C@H]2CC[C@@H](C1)N(Cc1cccc(Cl)c1Cl)C2,-14.32%
16,CC/N=c1\nc(NCC)nc2n1C(O)(Nc1cc(Cl)ccc1Cl)CS2 (stereo unspecified),28.5%
17,CC(=O)N1CCOC2(CCN(C(=O)C3CC3)CC2)C1,-31.76%
18,Fc1ccc2c(c1)C1(CCNCC1)CC2NC1CC1 (stereo unspecified),21.32%
19,CCCc1nnc(C(=O)N(C)Cc2cnc3ccccn23)o1,-2.89%
20,Cc1nccn1-c1nccnc1C1CCN(Cc2ccc(F)cc2)CC1,-42.32%
21,O=C(c1ccccn1)N(CCO)Cc1cc(Br)ccc1F,-46.83%
22,O=C(c1ccc(F)cc1Cl)N1CCC(Nc2cccnn2)CC1,8.37%
23,CN(C)C(=O)CCC[S+]([O-])Cc1ccc(Cl)c(Cl)c1 (stereo unspecified),-32.8%
